From PubChem BioAssay
M1 PAM parental – nonselective activator or artifact in parental CHO-K1 calcium assay | ATP EC20, Fluo-8 calcium fluorescence; 0% at ATP EC20, 100% at ATP max | activation, % at 3 µM | 360,000 compounds, 0.02% hits | AID 602247;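 active = activation above the run cutoff, the mean activation of all test compounds plus 3 SD, cut at about 40% in these data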;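 also: peak over basal fluorescence ratio in a 140 s read after ATP addition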
M1 PAM – positive allosteric modulators of human M1 muscarinic receptor | P11229 | CHO-K1 hM1, Fluo-8 calcium fluorescence, ACh EC20; 0% = ACh EC20, 100% = maximal ACh | activation, % at 3 µM | 360,000 compounds, 0.088% hits; in the data active = activation above about 19%, passing the limit was not always enough
Target sequence (P11229 whole entry, looked up): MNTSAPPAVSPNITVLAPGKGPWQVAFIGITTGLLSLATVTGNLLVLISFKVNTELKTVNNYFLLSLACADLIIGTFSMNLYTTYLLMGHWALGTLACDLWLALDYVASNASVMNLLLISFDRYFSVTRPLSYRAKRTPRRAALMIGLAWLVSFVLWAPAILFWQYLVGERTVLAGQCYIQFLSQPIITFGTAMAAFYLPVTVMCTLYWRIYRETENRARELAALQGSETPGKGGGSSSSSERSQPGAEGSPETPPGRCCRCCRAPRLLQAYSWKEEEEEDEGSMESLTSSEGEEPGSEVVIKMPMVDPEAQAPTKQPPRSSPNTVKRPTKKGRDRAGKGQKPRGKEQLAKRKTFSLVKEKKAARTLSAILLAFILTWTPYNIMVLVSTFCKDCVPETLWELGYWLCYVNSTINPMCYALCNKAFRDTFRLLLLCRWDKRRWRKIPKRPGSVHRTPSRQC
M1 ag parental – counter-screen for M1 agonists: effect in parental CHO-K1 cells | AID 602248 | activation, % at 3 µM | 360,000 compounds, 0.48% hits | Fluo-8 calcium fluorescence; scaled to maximal ATP response, vehicle zero; in the data active = activation above about 15%;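 also: untransfected CHO-K1 host cells lacking M1 receptor as counterscreen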
CHRM1 agonist – human M1 muscarinic receptor agonism; activation, % at 3 µM; AID 588814; 360,000 compounds, 0.33% hits; CHO-K1 hM1, Fluo-8 calcium fluorescence, agonist mode; 0% DMSO, 100% acetylcholine EC100;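 active = activation above the run's mean compound activation plus 3 SD, cut at about 16% in these data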;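 also: peak over basal fluorescence ratio within a 140 s kinetic read after compound addition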
CHO-K1 Ca antag – counter-screen for M1 antagonists: effect in parental CHO-K1 cells; ATP-induced calcium, Fluo-8 fluorescence; 360,000 compounds, 0.6% hits; AID 602250; inhibition, % at 3 µM;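 active = inhibition above a per-plate cutoff, the plate's mean sample inhibition plus 3 SD, cut at about 24% in these data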;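 also: 0% = DMSO plus EC80 ATP and 100% = DMSO alone without ATP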
CHRM1 antagonist – blocks human M1 muscarinic receptor | CHO-K1 hM1, Fluo-8 calcium fluorescence, ACh EC80 antagonist | inhibition, % at 3 µM | 360,000 compounds, 1.3% hits;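 active = percent inhibition above its own plate's cutoff, namely the mean of that plate's compound wells plus 3 SD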;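 also: peak over basal fluorescence ratio during 140 s after agonist addition; 0% = ACh EC80 plus DMSO and 100% = DMSO alone without agonist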
* = called active by the depositor. The list is not random: actives were taken first. Their share in the collection is about 2.3%.

Results for Clc1ccc(C2[C@H]3CN(CC4CCCCC4)[C@H](c4ccccc4)C34CC2(c2ccccc2)C4)cn1 (stereo not given in full) ?
M1 PAM parental: 6.9; M1 PAM: 13.6; M1 ag parental: 0.1; CHRM1 agonist: -1.2; CHO-K1 Ca antag: -15.6; CHRM1 antagonist: -3.7

How did COc1cc(NC(=O)C/C(C)=N/NC(=O)C(=O)NC2CCCCC2)c(OC)cc1Cl do in these assays?
M1 PAM parental: -13.1; M1 PAM: 2.7; M1 ag parental: -0.7; CHRM1 agonist: -3.4; CHO-K1 Ca antag: 2.9; CHRM1 antagonist: -8.3

How did S=c1nc(-c2ccccc2)c(-c2ccccc2)n[nH]1 do in these assays?
M1 PAM parental: 3.4; M1 PAM: 11.8; M1 ag parental: 1.5; CHRM1 agonist: -4.6; CHO-K1 Ca antag: -17.0; CHRM1 antagonist: -19.6

How did CN(C)CCN(Cc1cccs1)S(=O)(=O)c1csc(C(N)=O)c1 do in these assays?
M1 PAM parental: -11.4; M1 PAM: 7.2; M1 ag parental: 0.1; CHRM1 agonist: -2.2; CHO-K1 Ca antag: -0.8; CHRM1 antagonist: 1.4

How did COc1ccccc1CCN=C(N)NS(=O)(=O)c1ccc(C)cc1 do in these assays?
M1 PAM parental: 9.4; M1 PAM: 4.5; M1 ag parental: 17.4*; CHRM1 agonist: -10.2; CHO-K1 Ca antag: 6.3; CHRM1 antagonist: -4.3

Results for O=C(O)CCN(CC(=O)c1ccc(Cl)cc1)S(=O)(=O)c1ccc([N+](=O)[O-])cc1 ?
M1 PAM parental: 20.3; M1 PAM: -3.0; M1 ag parental: -0.3; CHRM1 agonist: 0.3; CHO-K1 Ca antag: -7.2; CHRM1 antagonist: -3.5

How did C[C@@H]1CCCCCCCCCCC1=O do in these assays?
M1 PAM parental: -21.4; M1 PAM: 8.6; M1 ag parental: -0.7; CHRM1 agonist: -2.5; CHO-K1 Ca antag: 1.9; CHRM1 antagonist: -10.5

How did COc1ccccc1C(=O)Nc1ccc2c(c1)nc(CN1CCN(C(C)=O)CC1)n2C do in these assays?
M1 PAM parental: -7.5; M1 PAM: -5.6; M1 ag parental: -0.6; CHRM1 agonist: -2.7; CHO-K1 Ca antag: 24.2*; CHRM1 antagonist: 6.3

Results for Cc1cc(NC(=O)COC(=O)C2CC(=O)N(c3ccc(C)c(Cl)c3)C2)no1 (stereo not given) ?
M1 PAM parental: 4.2; M1 PAM: 0.8; M1 ag parental: 3.0; CHRM1 agonist: -4.2; CHO-K1 Ca antag: -9.0; CHRM1 antagonist: -0.3

Results for Cc1ccc(/C=N/NC(=O)c2nnn(-c3nonc3N)c2-c2ccccc2)o1 ?
M1 PAM parental: 19.7; M1 PAM: 3.2; M1 ag parental: 21.9*; CHRM1 agonist: 9.4; CHO-K1 Ca antag: -9.0; CHRM1 antagonist: -5.0

What do the screens show for `O=C(Nc1ccc(OCC(F)(F)C(F)F)c(C(F)(F)F)c1)c1ccc(Cl)cc1`?
M1 PAM parental: -1.3; M1 PAM: -23.4; M1 ag parental: 3.5; CHRM1 agonist: 0.9; CHO-K1 Ca antag: 4.9; CHRM1 antagonist: 36.3*

How did CCN1C(=O)c2cccc3c(N)ccc(c23)C1=O do in these assays?
M1 PAM parental: -14.6; M1 PAM: -37.5; M1 ag parental: 72.3*; CHRM1 agonist: 191.9*; CHO-K1 Ca antag: 18.6; CHRM1 antagonist: 47.9*

Results for Cc1cc(C(=O)N(C)CC2CCCN(CCc3ccc(F)cc3)C2)c(C)o1 (stereo not given) ?
M1 PAM parental: 10.0; M1 PAM: -16.8; M1 ag parental: -0.2; CHRM1 agonist: -7.0; CHO-K1 Ca antag: -6.9; CHRM1 antagonist: 18.9

How did CN1CCN(c2nnc(-c3ccccc3)c(-c3ccccc3)n2)CC1 do in these assays?
M1 PAM parental: -12.9; M1 PAM: -20.2; M1 ag parental: 0.1; CHRM1 agonist: -8.7; CHO-K1 Ca antag: 5.7; CHRM1 antagonist: 38.7*

Results for Fc1ccc(OCCOCCN2CCCC2)cc1 ?
M1 PAM parental: -0.2; M1 PAM: 0.3; M1 ag parental: 0.8; CHRM1 agonist: -5.9; CHO-K1 Ca antag: -2.4; CHRM1 antagonist: -5.1

How did Cn1c(=O)[nH]c(=O)c2c1nc(N1CCc3ccccc3C1)n2CCSc1nc2ccccc2s1 do in these assays?
M1 PAM parental: 23.8; M1 PAM: 15.8; M1 ag parental: 0.3; CHRM1 agonist: -1.6; CHO-K1 Ca antag: -14.0; CHRM1 antagonist: -15.9

What do the screens show for `CCc1ccccc1OC[C@@H](O)CN[C@H]1CCCc2ccccc21`?
M1 PAM parental: -8.9; M1 PAM: -4.5; M1 ag parental: 3.0; CHRM1 agonist: 15.9; CHO-K1 Ca antag: 25.2*; CHRM1 antagonist: 1.1

How did O=C(Nc1nc2ccccc2[nH]1)NC1CCCCC1 do in these assays?
M1 PAM parental: -1.6; M1 PAM: 3.6; M1 ag parental: 23.4*; CHRM1 agonist: 8.0; CHO-K1 Ca antag: 11.3; CHRM1 antagonist: -1.1

Results for Cc1cccc(C)c1NC(=O)C1CCCN(CCCc2ccccc2)C1 (stereo not given) ?
M1 PAM parental: 16.1; M1 PAM: -24.0; M1 ag parental: 1.6; CHRM1 agonist: -7.1; CHO-K1 Ca antag: -4.0; CHRM1 antagonist: 96.6*

How did CCN1C(=O)[C@@H]2[C@@H](c3ccc(-c4ccc(Cl)c(Cl)c4)c(OC)c3)N3CCCC[C@@]3(C(=O)OC)[C@@H]2C1=O do in these assays?
M1 PAM parental: 8.8; M1 PAM: 8.3; M1 ag parental: 0.4; CHRM1 agonist: -3.0; CHO-K1 Ca antag: -9.2; CHRM1 antagonist: -4.4

Results for COc1ccccc1C1CCN(Cc2cccc(C(=O)N3CCC(O)CC3)c2)CC1 ?
M1 PAM parental: -4.5; M1 PAM: -8.1; M1 ag parental: 0.4; CHRM1 agonist: 3.2; CHO-K1 Ca antag: 1.9; CHRM1 antagonist: 25.3

Results for O=c1[nH]cnc2c1nnn2C1OC(CO)C(O)C1O (stereo not given) ?
M1 PAM parental: 22.4; M1 PAM: 0.7; M1 ag parental: -0.2; CHRM1 agonist: -2.5; CHO-K1 Ca antag: -4.4; CHRM1 antagonist: -1.1

What do the screens show for `COc1ccc(C(=O)NC(=S)Nc2ccc(S(N)(=O)=O)cc2)cc1`?
M1 PAM parental: 2.6; M1 PAM: 13.8; M1 ag parental: 0.0; CHRM1 agonist: -9.4; CHO-K1 Ca antag: 4.8; CHRM1 antagonist: -8.3

How did COc1ccc(OC)c(CNc2ncc(-c3cccc([N+](=O)[O-])c3)n2C)c1 do in these assays?
M1 PAM parental: 11.6; M1 PAM: -28.8; M1 ag parental: 0.5; CHRM1 agonist: -8.6; CHO-K1 Ca antag: -8.4; CHRM1 antagonist: 45.3*

Results for CCc1nnc(NC(=O)C2CCCN2C(=O)Nc2ccccc2)s1 (stereo not given) ?
M1 PAM parental: 14.4; M1 PAM: 12.1; M1 ag parental: 20.5*; CHRM1 agonist: -5.5; CHO-K1 Ca antag: -0.8; CHRM1 antagonist: -12.7

Results for CN(CC(=O)NCc1ccco1)C(=O)C1CC(=O)N(c2ccc3c(c2)OCCO3)C1 (stereo not given) ?
M1 PAM parental: 10.4; M1 PAM: 28.2*; M1 ag parental: 0.0; CHRM1 agonist: 1.9; CHO-K1 Ca antag: -16.9; CHRM1 antagonist: -21.0
